# Test results published in PubChem BioAssay (Tox21).
# Where “and” joins values, the source holds several entries; their conditions need not be identical. Identical values can stand only once. Inconclusive results are not listed. A number with no mark means an inactive call. Calls of active or inactive are those of the source. Calls follow the shape of the dose curve; as a rule, active = well fitted inhibition curve with a large enough effect in the repeat runs; inconclusive = weak or mixed curves; inactive = no such curve, though single readings can be large or run the other way.
# Biological target: Cytochrome P450 3A4 (Homo sapiens) (UniProt P08684)
# Experiment: Cytochrome P450 Family 3 Subfamily A Member 4 (CYP3A4) small molecule antagonists: luciferase reporter qHTS assay (AID 1671201); also: nearly all actives have a fitted effect of over 50% in size
# Details: P450-Glo CYP3A4 enzyme, luciferin luminescence, 1 h; series mostly up to 115 µM; activity change, negative = inhibition: at the top concentration
# Excerpt: National Center for Advancing Translational Sciences [NCATS]
# U.S. Environmental Protection Agency [EPA]
# National Institutes of Environmental Health Sciences [NIEHS]
# National Toxicology Program [NTP]
# U.S. Food and Drug Administration [FDA]
# Cytochrome P450 (CYP) enzymes are membrane-bound hemeproteins that play a key role in metabolism of drugs and xenobiotics. Evaluation of the effect of chemicals on CYP isozymes is useful to minimize the adverse drug reactions and toxicities in drug development process. Tox21 chemicals were tested for their effect on CYP enzyme activities by using P450-Glo (TM) screening systems (Promega Corporation, Madison, WI). These systems provide a luminescent method containing proluciferin substrates and are converted to luciferin products by CYP isozymes. The luciferin products formed are detected with a luciferin detection reagent, and the amount of light produced is proportional to CYP activity. P450-Glo (TM) CYP3A4 screening system (Catalog. No. V9910) was used to detect the compounds that interfere in CYP3A4 activity. The positive control compound used for CYP3A4 assay is ketoconazole (Sigma-Aldrich, St. Louis, MO).
# Tox21 Assay Protocol Summary:
# Two ul of enzyme-substrate mix was dispensed into medium binding white/solid 1536-well plates (Greiner Bio-One North America Inc., Monroe, NC) using a BioRaptr Flying Reagent Dispenser (FRD, Beckman Coulter, Brea, CA). Compounds dissolved in DMSO and positive control (ketoconazole) were transferred to the assay plates at 23 nl using a Pintool station (Wako, San Diego, CA). The assay plates were incubated at room temperature for 10 min. Then 2 ul of NADPH regeneration solution was added to each well of the assay plates using an FRD and incubated at room temperature for 1 h. The reaction was stopped by adding 4 ul of detection reagent using an FRD and after 20 min incubation at room temperature the luminescence signal was measured using a ViewLux plate reader (Perkin Elmer, Shelton, CT). Data were expressed as relative luminescence units.
# % is scaled to controls: 0 for no effect and ±100 for the full control effect; potency is read from the fitted curve at half-maximal effect.
# Chain of Cytochrome P450 3A4 (Homo sapiens) (P08684 whole entry, looked up): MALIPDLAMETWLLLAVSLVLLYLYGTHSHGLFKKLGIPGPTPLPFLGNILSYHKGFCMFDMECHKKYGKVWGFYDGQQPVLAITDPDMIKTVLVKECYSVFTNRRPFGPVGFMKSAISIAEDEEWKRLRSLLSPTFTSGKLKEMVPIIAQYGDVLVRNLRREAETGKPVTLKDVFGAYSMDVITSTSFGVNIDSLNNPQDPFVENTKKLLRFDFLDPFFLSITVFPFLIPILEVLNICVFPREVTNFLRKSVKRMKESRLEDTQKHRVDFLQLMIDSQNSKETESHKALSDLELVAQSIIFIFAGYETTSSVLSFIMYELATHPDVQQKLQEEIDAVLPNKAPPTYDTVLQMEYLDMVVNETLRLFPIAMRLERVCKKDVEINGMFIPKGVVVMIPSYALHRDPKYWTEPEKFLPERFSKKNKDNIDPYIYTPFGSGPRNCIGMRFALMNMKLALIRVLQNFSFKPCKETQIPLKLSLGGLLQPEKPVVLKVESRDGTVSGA
Structure (SMILES),"activity change, negative = inhibition",Potency
O=C(O)C(F)(F)C(F)(F)C(F)(F)C(F)(F)C(F)(F)C(F)(F)C(F)(F)C(F)(F)F,19.8%,
O=C1c2ccccc2C(=O)N1SC(Cl)(Cl)Cl,,inactive
O=C1CC[C@@]2(O)[C@H]3Cc4ccc(O)c5c4[C@@]2(CCN3CC2CC2)[C@H]1O5,4.23% [at 52.9 µM],
NP(N)(=O)NC(=O)c1ccc(F)cc1,0.863% [at 52.9 µM],
CCNC(=O)NC(=O)/C(C#N)=N/OC,20%,
C[C@H]1[C@@H]2Cc3ccc(O)cc3[C@@]1(C)CCN2C,2.67% [at 300 µM],
O=C1NC(=O)C(=O)C(=O)N1,7.68%,
CCCC[N+]1(C)[C@@H]2CC(OC(=O)[C@H](CO)c3ccccc3)C[C@H]1[C@@H]1O[C@@H]12 (stereo not given in full),6.88% [at 52.9 µM],
COc1ccc(C(O)(c2cncnc2)C2CC2)cc1 (stereo not given),,0.894 µM (active)
C=CCc1ccccc1O,-16.6%,
C[N+](C)(C)CC1CO1 (stereo not given),9.94%,
CNC(=O)Oc1cccc(N=CN(C)C)c1,-13.4%,
OCCCl,-0.38%,
NCCc1cc(O)c(O)cc1O,-13.8% [at 52.9 µM],
COc1cc(C[C@@H](C)N)c(OC)cc1Br,1.92%,
CCCCCBr,-10.7%,
C[N+]1(CCC(C(N)=O)(c2ccccc2)c2ccccc2)CCCCC1,8.51% [at 52.9 µM],
C[C@H](N)[C@H](O)c1ccc(O)c(O)c1,-1.14% [at 52.9 µM],
CCC[N+](CCC)(CCC)CCC,-9.38%,
CC(C)c1ccc(OP(=O)(Oc2ccc(C(C)C)cc2)Oc2ccc(C(C)C)cc2)cc1,,inactive

Structure (SMILES),"activity change, negative = inhibition",Potency
FC(F)OC(F)(F)C(F)Cl (stereo not given),3.35%,
SCc1ccccc1,-0.219%,
OCCSSCCO,3.9%,
CCCCCCCCn1sccc1=O,,28.3 µM (active) and 37.3 µM (active)
Nc1cccc2ccccc12,,35.6 µM (active)
Cc1ccccc1,11.1%,
CC(O)CN1CCN(CC(=O)[O-])CCN(CC(=O)[O-])CCN(CC(=O)[O-])CC1.[Gd+3] (stereo not given),-6.16% [at 52.9 µM],
Cc1nc(N(C)C)nc(OC(=O)N(C)C)c1C,4.1%,
COC1=CC(=O)O[C@@H](/C=C/c2ccc3c(c2)OCO3)C1,,4.81 µM (active)
O=[N+]([O-])O[C@H]1CO[C@H]2[C@@H]1OC[C@H]2O[N+](=O)[O-],6.9% [at 52.9 µM],
O=P(OCC(Br)CBr)(OCC(Br)CBr)OCC(Br)CBr (stereo not given),,2.55 µM (active) and 7.56 µM (active)
CCOC(=O)NC(O)C(Cl)(Cl)Cl (stereo not given),-23.5% [at 52.9 µM],
CCOc1cccc(C2(N3CCN(c4ccccc4)CC3)CCC(C)CC2)c1 (stereo not given),-1.42%,
C=C(C)C(=O)OCCCCOC(=O)C(=C)C,-3.33%,
CCCCCCCCCCCCCCCl,2.49%,
CCC(C)Cl (stereo not given),6.44%,
C=CC(=O)OCC,7.77%,
CCC(C)(C)c1ccc(O)c(C(C)(C)CC)c1,,19.8 µM (active) and 25.2 µM (active)
C[N+](C)(C)CCOC(=O)C(O)(c1ccccc1)c1ccccc1,1.69% [at 52.9 µM],
CC1(C)CC(=O)CC(C)(C)N1[O],-8.75%,
